Sampled rows, rich in hits. Any-hit rate of the full collection: about 3.3%.
UBC9 SUMO inh = inhibitors of human SUMOylation (UBC9); HTRF SUMOylation assay, SAE1/SAE2 + UBC9, in vitro; inhibition, % at 35 µM; hit rate 0.36% among 290,000; in the data active = inhibition above about 50%, passing the limit was not always enough
Target sequence (P63279 whole entry, looked up): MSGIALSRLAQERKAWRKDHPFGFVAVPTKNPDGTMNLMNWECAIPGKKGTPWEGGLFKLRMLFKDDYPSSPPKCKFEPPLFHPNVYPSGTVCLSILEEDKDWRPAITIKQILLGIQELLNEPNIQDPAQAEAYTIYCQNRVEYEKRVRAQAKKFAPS
GRIN3A LBD mod = modulators (binders) of human NR3A ligand-binding domain | NR3A LBD differential scanning fluorimetry, Tm shift; 0% = protein alone, 100% = glycine-bound protein | Tm shift relative to glycine control, % at 25 µM | hit rate 2.5% among 340,000;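 active = melting temperature shift of at least 10% of the positive control shift, at one fixed dose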
UBC13 inh = inhibitors of human UBC13 polyubiquitin chain formation; P61088; TR-FRET; inhibition, % at 20 µM; hit rate 0.47% among 330,000; in the data active = inhibition above about 45%, passing the limit was not always enough
sPLA2-III inh = Blocks human group III sPLA2 activity. hit rate 0.56% among 370,000. QFRET BODIPY PC-A2 liposome hydrolysis, fluorescence. inhibition, % at 12.2 µM. AID 743126;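 active = inhibition above mean plus 3 SD of compounds lying within the high and low control bounds, cut at about 19% in these data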;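 also: 0% = median of test compound wells and 100% = no enzyme DMSO wells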
Target sequence (Q9NZ20 whole entry, looked up): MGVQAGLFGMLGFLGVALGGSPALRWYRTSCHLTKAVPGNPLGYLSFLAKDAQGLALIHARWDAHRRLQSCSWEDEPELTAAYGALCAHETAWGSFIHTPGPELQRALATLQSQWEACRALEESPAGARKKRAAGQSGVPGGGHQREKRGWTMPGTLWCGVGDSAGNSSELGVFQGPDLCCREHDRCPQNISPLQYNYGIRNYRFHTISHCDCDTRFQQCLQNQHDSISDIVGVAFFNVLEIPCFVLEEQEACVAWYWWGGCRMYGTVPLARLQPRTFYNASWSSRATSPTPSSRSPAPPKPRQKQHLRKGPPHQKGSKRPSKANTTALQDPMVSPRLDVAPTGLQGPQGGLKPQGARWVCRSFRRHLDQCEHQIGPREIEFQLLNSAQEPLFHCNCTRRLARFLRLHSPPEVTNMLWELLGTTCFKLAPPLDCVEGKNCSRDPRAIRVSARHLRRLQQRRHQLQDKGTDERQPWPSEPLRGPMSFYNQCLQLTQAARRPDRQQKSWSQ
hGIII sPLA2 conf = human GIII-sPLA2 inhibition, confirmation | recombinant hGIII-sPLA2, BODIPY PC-A2 QFRET fluorescence | shares compounds with sPLA2-III inh | hit rate 34% among 2,000 | inhibition, % at 12.2 µM | AID 743280;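 active = mean inhibition across triplicates above the hit cutoff set in the earlier primary screen, cut at about 19% in these data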;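 also: 0% = enzyme with DMSO and 100% = DMSO wells lacking enzyme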
BODIPY interf = 535nm fluorescence interference, HGIII-sPLA2 counter-screen. shares compounds with sPLA2-III inh. BODIPY FL product fluorescence interference, QFRET. inhibition, % at 12.2 µM. hit rate 8.5% among 2,000;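 active = average inhibition above the solvent-only control mean plus 3 SD, cut at about 6% in these data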;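 also: 0% = DMSO with substrate plus product and 100% = DMSO with substrate alone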
535nm interf DR = 535nm optical interference dose response, HGIII-sPLA2 counter-screen. IC50, µM. shares compounds with sPLA2-III inh. AID 743455. 240 tested, under 10 active. BODIPY FL product fluorescence interference, cell-free;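 active = IC50 at or below 10 µM; inactive = IC50 above 10 µM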
Numbers without * were called inactive; x = no result given.

SMILES | UBC9 SUMO inh | GRIN3A LBD mod | UBC13 inh | sPLA2-III inh | hGIII sPLA2 conf | BODIPY interf | others
CCN(CC)C(=O)CNc1nnnn1-c1ccccc1 | x | x | x | 4 | x | x
O=C(CCc1ccccc1)Nc1ccncc1 | 16 | -13 | 3 | 2 | x | x
CCCCOCCCNC(=O)C[C@H]1C[C@@]2(C(=O)OC)C(=C[C@H](C3CCCC3)O[C@@H]2C)N(Cc2ccco2)C1=O | x | x | x | -16 | x | x
COc1ccc(NC(=O)CN(C)C(=O)/C=C/c2cn(-c3ccccc3)nc2-c2ccc(C)cc2)cc1 | x | 6 | -12 | -24 | x | x
C=CCn1c(=S)[nH]c2nc3c(cc2c1=O)CCCC3 | -9 | -2 | 0 | 23* | 12 | -1
COc1ccccc1NC(=S)NNC(=O)c1nn(C)cc1Cl | -35 | 1 | -16 | 31* | 38* | 3 | 535nm interf DR=>122
O=C(NCc1ccccc1)[C@@H]1CCCN1C(=O)[C@H]1CCCN1C(=O)c1ccc(Cl)cc1 | x | x | x | 21* | 2 | -17
COc1ccc2c(c1)CCC/C2=N\NC(=O)c1ccoc1C | 21 | -4 | x | 21* | 12 | -5
CCC(=O)N[C@@H]1C[C@@H]2O[C@@H](CO)CC[C@@H]2O[C@@H]1CCc1ccc(-c2cccc(OC)c2)cc1 | x | x | x | -13 | x | x
Cc1cc(N2CCCN(C)CC2)n2nc(C)nc2n1 | x | x | x | 13 | x | x
CCCCn1c(/C=N/Nc2nc3ccccc3[nH]2)nc2ccccc21 | -88 | -5 | -19 | 35* | 31* | -18
COC(=O)[C@]12C[C@H](CC(=O)NCCCCc3ccccc3)C(=O)N(CCC3=CCCCC3)C1=C[C@H](C(C)C)O[C@@H]2C1CC1 | x | x | x | -11 | x | x
COC(=O)c1ccc(N2C(=O)CC(SCC(=O)Nc3ccc(OC)cc3)C2=O)cc1 (stereo not given) | 22 | 7 | -6 | -3 | x | x
COC(=O)[C@]12C[C@H](CC(=O)N3CCCC3)C(=O)N(Cc3cccc4ccccc34)C1=C[C@H](C(C)C)O[C@@H]2C1CC1 | x | x | x | -3 | x | x
CNC(=S)N1CCN(c2nc(-c3ccc(F)cc3)cs2)CC1 | -4 | -5 | 2 | 20* | 14 | -1
COc1ccc2c(c1)CNC2CS(=O)(=O)NC1CCCC1 (stereo not given) | x | x | x | 6 | x | x
COC(=O)C/C=C/[C@H](C)[C@@H](NC(=O)C(F)(F)F)c1ccccc1Br | x | x | x | -2 | x | x
CCc1ccc(S(=O)(=O)NCc2csc(C)n2)s1 | 10 | 1 | 3 | 22* | -2 | -5
COC(=O)c1c(NC(=S)Nc2cc(OC)c(Cl)cc2OC)sc2c1CCCCC2 | 2 | -13 | 29 | 25* | 26* | 11*
O=C(NNC(=S)Nc1cccc(C(F)(F)F)c1)c1ccccc1Cl | -178 | 0 | -20 | 24* | 24* | 4
CCCNC(=O)c1ccc2c(=O)c(O)c(-c3ccc(Cl)c([N+](=O)[O-])c3)[nH]c2c1 | 15 | -6 | -32 | 20* | -8 | -1
COc1ccc(-c2cc(C(=O)Nc3ccc(NC(C)=O)cc3)[nH]n2)c(C)c1 | x | x | x | 0 | x | x
O=C(/C=C/c1cccs1)NC(=S)NNC(=O)Cc1cccs1 | -31 | -1 | -13 | 29* | 39* | -7 | 535nm interf DR=>122
COc1ccc(C(=O)NC(=S)NNC(=O)c2ccc(NC(=O)C(C)C)cc2)cc1 | -56 | -4 | -9 | 26* | 27* | -5
O=C(N/N=C/c1coc2ccccc2c1=O)c1cc(Br)ccc1O | -9 | -5 | -3 | 22* | 13 | 1
SMILES | UBC9 SUMO inh | GRIN3A LBD mod | UBC13 inh | sPLA2-III inh | hGIII sPLA2 conf | BODIPY interf | others
O=C(NNC(=S)Nc1ccc(Cl)cc1Cl)c1ccc(N2CCOCC2)c([N+](=O)[O-])c1 | -32 | 24* | -34 | 24* | 28* | 12*
Cc1cc(Nc2ccccc2)nc2cc(O)ccc12 | 8 | -12 | 28 | -58 | x | x
C/C(=N\NC(=S)NCc1ccccc1)c1cccc(Br)c1 | -25 | -8 | 1 | 8 | x | x
CCOC(=O)CC[C@@]1(C(=O)OCC)C[C@@H](CC(=O)NCc2cccc3ccccc23)C(=O)N2CCCC=C21 | x | x | x | -2 | x | x
O=C(CNC(=O)c1ccco1)Nc1ccc(N2CCCCCC2)cc1 | x | -1 | -2 | 22* | 12 | 0
COc1ccc(C2Nc3ccccc3C(=O)N2c2ccc(F)cc2)cc1CSc1ccccn1 (stereo not given) | -7 | -4 | 8 | 20* | 12 | -7
COc1ccc(-c2nnc(SCC(=O)Nc3ccc(S(=O)(=O)Nc4nccs4)cc3)n2-c2ccc(OC)cc2)cc1 | x | x | x | -28 | x | x
Cc1cccc(NCc2nc3ccccc3n2C)c1 | -2 | -4 | -7 | 3 | x | x
COCCCN1C(=O)[C@H](CC(=O)N2CCN(C(=O)c3ccco3)CC2)[C@]2(C(=O)OC)CCCCC=C12 | x | x | x | 11 | x | x
COCCCNC(=S)N/N=C/c1ccc2c(c1)OCO2 | 20 | 2 | -6 | 24* | 12 | -3
CCOC(=O)C1=C(C)NC(=O)NC1c1ccc(N(CC)CC)cc1 (stereo not given) | -26 | -1 | 1 | 20* | 7 | -5
Oc1ccc(/C=N/n2c(COc3ccccc3)n[nH]c2=S)c(O)c1 | 5 | -1 | -9 | 4 | x | x
O=C(NNC(=S)Nc1ccc(Br)cc1)c1ccc(N2CCOCC2)c([N+](=O)[O-])c1 | -42 | 19* | -21 | 25* | 30* | 11*
C=CCNC(=O)/C(=C/c1cn(-c2ccccc2)nc1-c1cccc([N+](=O)[O-])c1)NC(=O)c1ccccc1 | -14 | -12 | 10 | 21* | -12 | -24
CCOC(=O)[C@]12CCCC3=C1N(CCC3)C(=O)[C@@H](CC(=O)NCc1cccc3ccccc13)C2 | x | x | x | -2 | x | x
COc1ccccc1NC(=S)NNC(=O)c1nn(C)c(C)c1Br | -45 | -10 | -11 | 44* | 29* | 6 | 535nm interf DR=>122
O=C(CCO)c1ccc(O)cc1 | 50 | -1 | 4 | -5 | x | x
N#Cc1ccc(-c2csc(NNC(=O)c3ccc(Br)cc3)n2)cc1 | -7 | 5 | -11 | 46* | 36* | 11*
COC(=O)c1cc(C(C)c2c[nH]c3ccccc23)n2ccccc12 (stereo not given) | x | x | x | -22 | x | x
CCC(CC)COC(=O)C1=C(C)NC(=O)NC1c1ccc(N(C)C)cc1 (stereo not given) | 3 | 2 | 6 | 24* | 23* | -7
COc1ccccc1NC(=S)N1CCC(c2nc3cc(C)c(C)cc3[nH]2)CC1 | -3 | -1 | 7 | 21* | 13 | -12
Cc1csc(NC(=S)NC(=O)c2ccccc2)n1 | -9 | 4 | 1 | 21* | 32* | 1 | 535nm interf DR=>122
Cc1cc(NS(=O)(=O)c2ccc(NC(=O)NC(C)(C(F)(F)F)C(F)(F)F)cc2)no1 | 25 | -3 | 3 | -5 | x | x
O=C(NCC(c1cccs1)N1CCOCC1)c1cc([N+](=O)[O-])ccc1Cl (stereo not given) | 0 | -5 | -11 | 19* | 0 | -4
O=C1/C(=C/c2ccccn2)SC(=S)N1Nc1ncc(C(F)(F)F)cc1Cl | x | -5 | x | 21* | 32* | -1 | 535nm interf DR=>122
Cc1ccc(C)c(NC(=S)N2C3CCCC2CC(NC(=O)C2CC2)C3)c1 (stereo not given) | 19 | -2 | 2 | 21* | 2 | -1
COc1ccc(-n2c(C)cc(C)c(C(C)=O)c2=S)cc1 | 9 | -5 | -16 | 20* | 4 | -6
O=C(NNS(=O)(=O)c1ccc([N+](=O)[O-])cc1)c1ccc2ccccc2c1O | 5 | 5 | -6 | 2 | x | x
NNC(=O)c1ccc(-c2cccc([N+](=O)[O-])c2)o1 | 7 | -1 | 2 | -3 | x | x

Screening results deposited in PubChem by several laboratories.
